# Data published in the supplement of paper PMC10981050.
# Values joined by “and” are separate entries in the source; they are usually repeats but may differ in a detail not shown here. Equal entries are not always repeated. Structures can show the parent of a compound that is named as a salt.
# Assays:
# Experiment in all cases: cell viability relative to vehicle control; higher = less cytotoxic
# Details in all cases: 10 µM
# K562 = tested on: K562
# Summary of the method: (§1)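 Each screen used CRISPR-edited mutant and wild-type clones from four leukaemia lines. Compounds were acoustically dispensed at a single 10 µM dose, and CellTiter-Glo luminescence was read after 48 h with the supernatant first removed. Viability was analysed in Genedata Screener and given as percent of the on-plate vehicle control.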
# MARIMO = tested on: MARIMO
# Summary of the method: as §1
# MOLM14 = tested on: MOLM14
# Summary of the method: as §1
# OCI-AML2 = tested on: OCI-AML2
# Summary of the method: as §1
Compound,cell viability (K562; SRSF2 genotype: SRSF2 P95H/wt),cell viability (K562; SRSF2 genotype: SRSF2 wt/wt),cell viability (MARIMO; SRSF2 genotype: SRSF2 P95H/wt),cell viability (MARIMO; SRSF2 genotype: SRSF2 wt/wt),cell viability (MOLM14; SRSF2 genotype: SRSF2 P95H/wt),cell viability (MOLM14; SRSF2 genotype: SRSF2 wt/wt),cell viability (OCI-AML2; SRSF2 genotype: P95H/wt),cell viability (OCI-AML2; SRSF2 genotype: wt/wt)
C=C(C)[C@@H]1CC[C@]2(C(=O)O)CC[C@]3(C)[C@H](CC[C@@H]4[C@@]5(C)CC[C@H](OC(=O)CC(C)(C)C(=O)O)C(C)(C)[C@@H]5CC[C@]43C)[C@@H]12 [Bevirimat],102% and 101%,99.7%,107%,107%,106%,103%,97%,108%
COc1cc2ncnc(Nc3ccc(O)c(Br)c3)c2cc1OC,93.8% and 101%,96.4%,85.4%,84.6%,32.4%,24.3%,61.8%,63.9%
N#Cc1ccc(COC[C@H]2O[C@@H](n3c(NCc4ccc(Cl)c(Cl)c4)nc4c(N)ncnc43)[C@H](O)[C@@H]2O)cc1,52% and 62.8%,45.7%,32.5%,35.6%,26%,14.3%,35.1%,34.8%
C[C@H](CCC(=O)NCC(=O)O)[C@H]1CC[C@H]2[C@@H]3[C@H](O)C[C@@H]4C[C@H](O)CC[C@]4(C)[C@H]3C[C@H](O)[C@]12C [Glycocholic acid],107% and 108%,109%,106%,102%,100%,109%,117%,98%
CN1CCN(Cc2ccc(NC(=O)Nc3ccc(Oc4ccnc(N)n4)cc3)cc2C(F)(F)F)CC1,31.7% and 37.7%,22.2%,6.8%,2.68%,1.79%,0.67%,1.64%,10.3%
Cc1cc(O)c(-c2ccc([C@@H](C)CN(C)C)cc2)c2c1[nH]c(=O)c1sccc12,9.34% and 22.8%,14.7%,1.85%,1.17%,0.25%,0.22%,0.39%,7.84%
"CCCCCCOc1cc(C)c(O)c(C)c1C [HTHQ(1-O-Hexyl-2,3,5-trimethylhydroquinone)]",93.5% and 93.8%,106%,89.1%,96%,91.1%,102%,98.7%,107%
C=C1C(=O)[C@]23[C@H](O)[C@H]1CC[C@H]2[C@@]12CO[C@]3(O)[C@@H](O)[C@@H]1C(C)(C)CC[C@@H]2O [Oridonin (Isodonol)],26.2% and 29.8%,24.2%,37.5%,30.1%,9.97%,3.32%,17.9%,13.2%
C[N+]1(C)[C@@H]2C[C@@H](OC(=O)C(O)(c3cccs3)c3cccs3)C[C@H]1[C@@H]1O[C@@H]12 [Tiotropium Bromide hydrate],106% and 108%,98.9%,102%,107%,105%,104%,98.9%,104%
O=C(NO)c1cnc(NC2(c3ccccc3)CC2)nc1,8.09% and 28.4%,35.4%,3.94%,3.14%,4.83%,1.94%,0.88%,2.07%
COC(=O)[C@H](CCSC)NC(=O)c1ccc(NC[C@@H](N)CS)cc1-c1ccccc1,104% and 105%,110%,77.4%,78.5%,83.4%,90.1%,113%,113%
"CC(C)(C)C(=O)OCOP(=O)(COCCn1cnc2c(N)ncnc21)OCOC(=O)C(C)(C)C [Adefovir Dipivoxil (Preveon, Hepsera)]",59.1% and 71.3%,75.8%,30.7%,36.8%,0.75%,0.59%,0.85%,2.98%
CC12CC3CC(C)(C1)CC(N)(C3)C2 [Memantine hydrochloride (Namenda)],101% and 93.1%,93.6%,88.7%,98.8%,89.7%,101%,90.3%,103%
O=[N+]([O-])c1ccc(Sc2cccc[n+]2[O-])c2nonc12,0.23% and 0.26%,0.23%,0.65%,0.24%,0.22%,0.25%,0.28%,0.27%
CC1CNc2c(cccc2S(=O)(=O)N[C@@H](CCCNC(=N)N)C(=O)N2CC[C@@H](C)C[C@@H]2C(=O)O)C1 (some centres undefined) [Argatroban],107% and 105%,94%,100%,108%,103%,101%,91.7%,107%
CCC(=O)OCC(=O)[C@@]1(OC(=O)CC)[C@@H](C)C[C@H]2[C@@H]3CCC4=CC(=O)C=C[C@]4(C)[C@@]3(Cl)[C@@H](O)C[C@@]21C [Beclomethasone dipropionate],87.4% and 91.4%,87.7%,90%,97.8%,86%,93%,105%,117%
O=C1CC(c2ccc(O)cc2)Oc2cc(O)ccc21 (centres undefined) [Liquiritigenin],99.3% and 104%,106%,116%,93.6%,99.8%,104%,121%,99.3%
CC1OC(OC2C(OC3CC4(C)C(CC(O)C5C(C6(C)CCC(C(C)(C)O)O6)CCC54C)C4(C)CCC(O)C(C)(C)C34)OC(CO)C(O)C2O)C(O)C(O)C1O (centres undefined) [Pseudoginsenoside F11],107% and 104%,111%,107%,103%,113%,108%,103%,98.4%
Cn1cc(-c2ccc3c(c2)CCN3C(=O)Cc2cccc(C(F)(F)F)c2)c2c(N)ncnc21,37.6% and 52.8%,39.2%,60.5%,62.1%,16.1%,16%,26.3%,28.8%
CNCc1ccc(-c2[nH]c3cc(F)cc4c3c2CCNC4=O)cc1,94% and 103%,97.8%,84.7%,86.7%,50%,29.4%,44.2%,55.8%
CC(=O)OCC=Cc1ccccc1 [Cinnamyl acetate],98.4% and 95.9%,104%,99.4%,95.9%,101%,102%,101%,111%
COc1ccc2[nH]c([S+]([O-])Cc3ncc(C)c(OC)c3C)nc2c1 (centres undefined) [Omeprazole (Prilosec)],97.3% and 91.5%,95.6%,92.8%,98.5%,94.9%,95.8%,98%,100%

Compound,cell viability (K562; SRSF2 genotype: SRSF2 P95H/wt),cell viability (K562; SRSF2 genotype: SRSF2 wt/wt),cell viability (MARIMO; SRSF2 genotype: SRSF2 P95H/wt),cell viability (MARIMO; SRSF2 genotype: SRSF2 wt/wt),cell viability (MOLM14; SRSF2 genotype: SRSF2 P95H/wt),cell viability (MOLM14; SRSF2 genotype: SRSF2 wt/wt),cell viability (OCI-AML2; SRSF2 genotype: P95H/wt),cell viability (OCI-AML2; SRSF2 genotype: wt/wt)
CCOC(=O)/C=C/c1ccc(O)c(OC)c1 [Ethyl ferulate],98% and 104%,104%,92%,107%,98%,101%,112%,108%
CC(C)C[C@H](NC(=O)[C@@H](NC(=O)c1cccc(-c2ccccc2)n1)[C@@H](C)O)B(O)O,2.12% and 2.65%,3.78%,0.85%,2.98%,0.49%,0.44%,0.41%,2.11%
Cc1ccnc2c1NC(=O)c1cccnc1N2C1CC1 [Nevirapine (Viramune)],101% and 89.6%,95.5%,93.3%,99.3%,89.9%,0.15%,91.6%,104%
CC(=O)OCC(=O)[C@@]1(O)CC[C@H]2[C@@H]3CCC4=CC(=O)CC[C@]4(C)[C@@]3(F)[C@@H](O)C[C@@]21C [Fludrocortisone acetate],110% and 103%,104%,105%,109%,111%,102%,113%,119%
CSCC1CN(/N=C/c2ccc([N+](=O)[O-])o2)C(=O)O1 (centres undefined) [Nifuratel],85.1% and 77.7%,78.8%,78.3%,82.2%,77%,80.1%,79.1%,87.3%
N#CC(=Cc1cn(-c2ccccc2)c2ccccc12)C(=O)O,111% and 90.4%,93.5%,86.3%,94.5%,89.2%,97.2%,91%,95.4%
Nc1ncnc2c1ncn2[C@@H]1O[C@H](CO)[C@@H](O)[C@@H]1O [Vidarabine monohydrate],105% and 101%,110%,86%,98.5%,97.6%,103%,110%,119%
CCCCCCCCCCCCCC(=O)OCC(COC(=O)CCCCCCCCCCCCC)OC(=O)CCCCCCCCCCCCC [Tritetradecanoin],107% and 104%,103%,100%,107%,101%,102%,102%,107%
COCCc1ccc(OCC(O)CNC(C)C)cc1 (centres undefined) [Metroprolol succinate],103% and 108%,105%,100%,110%,99.5%,107%,113%,108%
CN(C)C(=O)C(CCN1CCC(O)(c2ccc(Cl)cc2)CC1)(c1ccccc1)c1ccccc1 [Loperamide hydrochloride],45.5% and 54.9%,49.4%,55.5%,61.6%,58.5%,59.7%,44.2%,54.9%
CC(C(=O)O)C(=O)O [Methylmalonate],102%,100%,98.2%,110%,97%,103%,90.5%,107%
CCCSc1ccc2[nH]c(NC(=O)OC)nc2c1 [Albendazole (Albenza)],19.1% and 33.6%,30.6%,9.83%,11.3%,6.95%,2.47%,5.18%,12.9%
CC(C)(C)c1cc(C(C)(C)C)c(NC(=O)c2c[nH]c3ccccc3c2=O)cc1O [Ivacaftor (VX-770)],79.4% and 75.5%,76.1%,101%,111%,85.7%,87.5%,91.7%,86%
CC(C)c1cnn2c(NCc3ccccc3)cc(NCCCCCCN)nc12,86.8% and 99.7%,101%,89.9%,87.8%,95.9%,98.5%,89.4%,87.5%
COc1cc(-c2oc3cc(O)cc(O)c3c(=O)c2O)ccc1O [Isorhamnetin],87.2% and 88.3%,86.6%,83.4%,92.4%,71.8%,79.4%,81.1%,89%
CCN(CC)C(=S)SSC(=S)N(CC)CC [Disulfiram (Antabuse)],42.7% and 53.4%,53.3%,14%,14.4%,27.1%,32.5%,14%,20.8%
CC(=O)Nc1ccc(C(=O)Nc2ccccc2N)cc1 [CI994 (Tacedinaline)],59.2% and 64.7%,66%,37.9%,41.3%,31.6%,25.8%,24.3%,30%
CC(=O)O[C@H]1C(=O)[C@@]2(C)[C@H]([C@H](OC(=O)c3ccccc3)[C@]3(O)C[C@H](OC(=O)[C@H](O)[C@@H](NC(=O)c4ccccc4)c4ccccc4)C(C)=C1C3(C)C)[C@]1(OC(C)=O)CO[C@@H]1C[C@@H]2O [7-Epitaxol],19.6% and 30.7%,26.1%,7.11%,4.44%,8%,2.61%,6.19%,12.1%
Cc1cc(Cl)ccc1OCCCC(=O)NO [Droxinostat],83.6% and 88.4%,85.2%,76.4%,89.8%,84.8%,87.1%,79.3%,80.7%
NCCNc1ccc(NCCN)c2c1C(=O)c1ccncc1C2=O [Pixantrone Maleate],18.2% and 23.9%,20.5%,10.7%,7.14%,0.24%,0.35%,0.25%,0.85%
C=CCC(=NOS(=O)(=O)O)S[C@@H]1O[C@H](CO)[C@@H](O)[C@H](O)[C@H]1O (stereo in doubt) [Sinigrin],96.4% and 104%,99.7%,93.4%,96.4%,94.1%,97.8%,101%,101%
